Experimental data: PubChem BioAssay (EPA / NIEHS)
Where “and” joins values, the source holds several entries; their conditions need not be identical. Equal entries are not always repeated. Inconclusive results are not listed. A structure can be active in one record and inactive in another. Calls of active or inactive are those of the source. The calls were made as follows, unless noted: active = hit-call score of the fitted dose curve at least 0.9, where 1 is the maximum; inconclusive = response in the unintended direction; inactive = score below 0.9.

How the values were obtained:
[1] = test system: turtle Androgen Receptor (AR), gene 101947425; assay: ATG_trAR_XSP2: Attagene TRANS-FACTORIAL Multi-Species (XSP2) HepG2 Assay for turtle Androgen Receptor (AR) (AID 2283815)
How it was run: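 Reporter transcripts were quantified via RT-PCR and capillary electrophoresis and fitted upward against DMSO. Transiently transfected human HepG2 cells carrying NR-Gal4 chimeras were exposed 24 h, with 3 nM 6-alpha-fluorotestosterone plus 1.5 nM norgestrel added.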

[2] = biological target: zebrafish Estrogen Receptor (ER1), esr1 (gene 259252) (UniProt P57717); assay: ATG_zfER1_XSP2: Attagene TRANS-FACTORIAL Multi-Species (XSP2) HepG2 Assay for zebrafish Estrogen Receptor (ER1) (AID 2283816)
How it was run: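 After 24 h compound exposure, RNA from transfected HepG2 cells was reverse-transcribed and reporter transcripts resolved by capillary electrophoresis. The TRANS format reads exogenous zebrafish ER1-Gal4 chimera activity on GAL4-UAS elements; gain of signal against DMSO.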

[3] = biological target: chicken Estrogen Receptor (ERa), ESR1 (gene 396099) (UniProt P06212); assay: ATG_chERa_XSP2: Attagene TRANS-FACTORIAL Multi-Species (XSP2) HepG2 Assay for chicken Estrogen Receptor (ERa) (AID 2283817);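 also: actives raise reporter signal above DMSO so AC50 reflects ER activation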
How it was run: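 Readout: fluorescent reporter-transcript fragments resolved by capillary electrophoresis after RT-PCR and HpaI cut. Chicken ERa-Gal4 fusion in transiently transfected HepG2, dosed for 24 h; activity taken as increase over DMSO baseline.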

[4] = test system: zebrafish Estrogen Receptor (ER2a), gene 317734; assay: ATG_zfER2a_XSP2: Attagene TRANS-FACTORIAL Multi-Species (XSP2) HepG2 Assay for zebrafish Estrogen Receptor (ER2a) (AID 2283818);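 also: hits raise reporter mRNA so AC50 reflects activation of zebrafish ER2a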
How it was run: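 Multiplexed trans-reporter readout: RT-PCR then capillary electrophoresis of reporter transcripts after 24 h compound treatment. Human HepG2 carries transfected zebrafish ER2a-Gal4 chimera; 3 nM 6-alpha-fluorotestosterone plus 1.5 nM norgestrel present. Induction scored against DMSO.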

[5] = test system: chicken Androgen Receptor (AR), gene 422165; assay: ATG_chAR_XSP2: Attagene TRANS-FACTORIAL Multi-Species (XSP2) HepG2 Assay for chicken Androgen Receptor (AR) (AID 2283819);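 also: hits raise reporter mRNA above DMSO so potency is for activation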
How it was run: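 Readout is reporter mRNA induction via RT-PCR/capillary electrophoresis after 24 h chemical exposure, positive direction relative to DMSO. Transiently transfected HepG2 express chimeric chicken AR–GAL4; AR stimulated by 3 nM 6-alpha-fluorotestosterone and 1.5 nM norgestrel.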

[6] = test system: zebrafish Estrogen Receptor (ER2b), gene 317733; assay: ATG_zfER2b_XSP2: Attagene TRANS-FACTORIAL Multi-Species (XSP2) HepG2 Assay for zebrafish Estrogen Receptor (ER2b) (AID 2283823);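 also: fitted upward as reporter gain over DMSO so potency reflects activation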
How it was run: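 HepG2 human liver cells transiently transfected with multiplexed GAL4-UAS reporter units expressing chimeric NR-Gal4 proteins; compounds dosed for 24 h. Reporter mRNA quantified by RT-PCR, 6-FAM labelling and capillary electrophoresis; gain-of-signal fitted against DMSO baseline.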

[7] = test system: frog Androgen Receptor (AR), gene 399456; assay: ATG_frAR_XSP2: Attagene TRANS-FACTORIAL Multi-Species (XSP2) HepG2 Assay for frog Androgen Receptor (AR) (AID 2283824);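 also: reporter mRNA from GAL4-UAS units driven by Xenopus AR-Gal4 chimera; actives raise reporter signal above DMSO so AC50 reflects agonist-like induction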
How it was run: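 Reporter transcript induction, read by RT-PCR with fluorescent capillary electrophoresis, in human liver HepG2 cells carrying an exogenous Xenopus AR-Gal4 fusion and GAL4-driven reporters; chemical exposure 24 hours, activity scored upward against DMSO controls.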

[8] = ATG_M_32_XSP2: Attagene TRANS-FACTORIAL Multi-Species (XSP2) HepG2 Assay for M19 Transcription Factor (Internal Marker) (AID 2283826)
How it was run: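 Read-out: reporter mRNA quantified by RT-PCR, FAM labeling, HpaI digestion and capillary electrophoresis, 24 h after dosing transfected HepG2 cells. Medium carried 3 nM 6-alpha-fluorotestosterone plus 1.5 nM norgestrel; gain of signal fitted against DMSO.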

[9] = biological target: Estrogen receptor (Homo sapiens) (UniProt P03372); assay: ATG_hERa_XSP2: Attagene TRANS-FACTORIAL Multi-Species (XSP2) HepG2 Assay for human Estrogen Receptor (ERa) (AID 2283827)
How it was run: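 Trans-activation of exogenous human ERa-Gal4 chimera read in HepG2 as reporter transcript after 24 h exposure; medium included 3 nM 6-alpha-fluorotestosterone and 1.5 nM norgestrel. Quantified by RT-PCR with capillary electrophoresis, positive-direction fitting against DMSO.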

[10] = test system: frog Estrogen Receptor (ER2), gene 100174814; assay: ATG_frER2_XSP2: Attagene TRANS-FACTORIAL Multi-Species (XSP2) HepG2 Assay for frog Estrogen Receptor (ER2) (AID 2283828)
How it was run: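 Cells were transfected with reporter constructs under GAL4-UAS control, dosed with chemicals for 24 h, then lysed for RNA; the frog ER2-driven reporter mRNA was quantified by capillary electrophoresis of labeled PCR fragments, with activity fitted upward from DMSO.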

[11] = biological target: mouse Peroxisome Proliferator-activated Receptor gamma (PPARg), Pparg (gene 19016) (UniProt P37238); assay: ATG_mPPARg_XSP2: Attagene TRANS-FACTORIAL Multi-Species (XSP2) HepG2 Assay for mouse Peroxisome Proliferator-activated Receptor gamma (PPARg) (AID 2283830);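 also: hits are gains in reporter mRNA above DMSO so AC50 marks activation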
How it was run: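 Multiplexed TRANS reporter readout: after 24 h chemical exposure of transfected HepG2 cells (with 3 nM 6-alpha-fluorotestosterone, 1.5 nM norgestrel present), RNA reverse-transcribed, amplified, 6-FAM-labelled and resolved by capillary electrophoresis; mouse PPARg-Gal4 induction scored against DMSO.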

[12] = biological target: Nuclear receptor subfamily 1 group I member 2 (Mus musculus) (UniProt O54915); assay: ATG_mPXR_XSP2: Attagene TRANS-FACTORIAL Multi-Species (XSP1) HepG2 Assay for mouse Pregnane X Receptor (PXR) (AID 2283831)
How it was run: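 Reporter transcripts measured after 24 h dosing by RT-PCR with 6-FAM labelling, HpaI digestion and capillary electrophoresis. Transiently transfected HepG2 with NR-Gal4 chimeras; increase over DMSO baseline scored.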

[13] = biological target: zebrafish Thyroid Hormone Receptor alpha (TRa), thraa (gene 30670) (UniProt Q98867); assay: ATG_zfTRa_XSP2: Attagene TRANS-FACTORIAL Multi-Species (XSP1) HepG2 Assay for zebrafish Thyroid Hormone Receptor alpha (TRa) (AID 2283832);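 also: actives raise zebrafish TRa-Gal4 reporter transcript above DMSO baseline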
How it was run: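 Chimeric zebrafish TRa-Gal4 activity read in transfected human HepG2 as GAL4-UAS reporter transcripts, 24 h post-dose, via RT-PCR with labeled primer extension and capillary electrophoresis. Medium also carries 3 nM 6-alpha-fluorotestosterone and 1.5 nM norgestrel; DMSO baseline.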

[14] = test system: zebrafish Peroxisome Proliferator-activated Receptor gamma (PPARg), gene 557037; assay: ATG_zfPPARg_XSP2: Attagene TRANS-FACTORIAL Multi-Species (XSP2) HepG2 Assay for zebrafish Peroxisome Proliferator-activated Receptor gamma (PPARg) (AID 2283833);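 also: actives increase reporter signal over DMSO so AC50 reflects activation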
How it was run: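 After 24 h chemical exposure, RNA from transiently transfected HepG2 (chimeric NR-Gal4 TRANS reporters) was reverse-transcribed, PCR-amplified, 6-FAM-labelled, HpaI-cut and sized by capillary electrophoresis. Induction was scored in the positive direction relative to DMSO.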

[15] = test system: turtle Thyroid Hormone Receptor, alpha (TRa), gene 101949057; assay: ATG_trTRa_XSP2: Attagene TRANS-FACTORIAL Multi-Species (XSP1) HepG2 Assay for turtle Thyroid Hormone Receptor, alpha (TRa) (AID 2283834);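 also: hits raise reporter mRNA over the DMSO baseline so AC50 marks activators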
How it was run: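 Turtle TRa-Gal4 chimera activity in transfected human HepG2 cells: reporter transcripts quantified by RT-PCR, 6-FAM labelling and capillary electrophoresis 24 h post-dosing; positive direction versus DMSO, medium containing 3 nM 6-alpha-fluorotestosterone and 1.5 nM norgestrel.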

[16] = ATG_M_61_XSP2: Attagene TRANS-FACTORIAL Multi-Species (XSP2) HepG2 Assay for M61 Transcription Factor (Internal Marker) (AID 2283835; active = hit-call score of the fitted dose curve at least 0.9, where 1 is the maximum; inactive = score below 0.9;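 also: reporter mRNA of an internal background marker read by RT-PCR and capillary electrophoresis; active means a rise in signal above the DMSO baseline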)
How it was run: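 Transient MRTU transfection of human HepG2; 24 h chemical dosing with 3 nM 6-alpha-fluorotestosterone + 1.5 nM norgestrel added for AR stimulation. RNA isolated, RT, PCR, FAM-labelled, HpaI cut, CE read. Positive direction vs DMSO.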

[17] = biological target: zebrafish Thyroid Hormone Receptor beta (TRb), thrb (gene 30607) (UniProt Q9PVE4); assay: ATG_zfTRb_XSP2: Attagene TRANS-FACTORIAL Multi-Species (XSP1) HepG2 Assay for zebrafish Thyroid Hormone Receptor beta (TRb) (AID 2283836)
How it was run: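 Reporter transcripts measured by RT-PCR, 6-FAM labelling, HpaI digestion and capillary electrophoresis after 24 h chemical exposure. Human HepG2 cells carry an exogenous zebrafish TRb-GAL4 chimera; medium included 3 nM 6-alpha-fluorotestosterone plus 1.5 nM norgestrel.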

[18] = biological target: Estrogen receptor beta (Homo sapiens) (UniProt Q92731); assay: ATG_hERb_XSP2: Attagene TRANS-FACTORIAL Multi-Species (XSP2) HepG2 Assay for human Estrogen Receptor (ERb) (AID 2283813);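 also: actives raise reporter mRNA above DMSO so AC50 reflects agonist induction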
How it was run: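 Transient TRANS reporter system in HepG2: after 24 h of chemical, RNA is reverse-transcribed, reporter cDNA amplified, FAM-labelled and sized by capillary electrophoresis. Induction of the human ERb-Gal4 reporter is measured relative to DMSO.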

Measured: AC50

Estrogen receptor beta (Homo sapiens), sequence (Q92731 whole entry, looked up, the tested form may be a part): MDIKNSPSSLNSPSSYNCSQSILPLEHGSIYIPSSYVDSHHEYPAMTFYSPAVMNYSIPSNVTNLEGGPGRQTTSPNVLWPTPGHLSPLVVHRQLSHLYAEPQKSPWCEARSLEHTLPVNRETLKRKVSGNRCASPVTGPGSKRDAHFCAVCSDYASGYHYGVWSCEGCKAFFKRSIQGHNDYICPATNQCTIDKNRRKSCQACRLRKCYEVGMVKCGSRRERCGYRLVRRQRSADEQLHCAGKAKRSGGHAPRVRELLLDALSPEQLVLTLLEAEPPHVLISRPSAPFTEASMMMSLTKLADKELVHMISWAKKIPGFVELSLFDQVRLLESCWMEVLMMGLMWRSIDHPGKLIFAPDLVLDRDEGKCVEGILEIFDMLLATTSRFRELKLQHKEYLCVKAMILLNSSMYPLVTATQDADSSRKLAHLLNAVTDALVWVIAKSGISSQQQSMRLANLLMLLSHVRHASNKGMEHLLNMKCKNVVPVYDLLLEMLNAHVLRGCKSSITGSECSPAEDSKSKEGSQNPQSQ
zebrafish Thyroid Hormone Receptor alpha (TRa), thraa (gene 30670), sequence (Q98867 whole entry, looked up, the tested form may be a part): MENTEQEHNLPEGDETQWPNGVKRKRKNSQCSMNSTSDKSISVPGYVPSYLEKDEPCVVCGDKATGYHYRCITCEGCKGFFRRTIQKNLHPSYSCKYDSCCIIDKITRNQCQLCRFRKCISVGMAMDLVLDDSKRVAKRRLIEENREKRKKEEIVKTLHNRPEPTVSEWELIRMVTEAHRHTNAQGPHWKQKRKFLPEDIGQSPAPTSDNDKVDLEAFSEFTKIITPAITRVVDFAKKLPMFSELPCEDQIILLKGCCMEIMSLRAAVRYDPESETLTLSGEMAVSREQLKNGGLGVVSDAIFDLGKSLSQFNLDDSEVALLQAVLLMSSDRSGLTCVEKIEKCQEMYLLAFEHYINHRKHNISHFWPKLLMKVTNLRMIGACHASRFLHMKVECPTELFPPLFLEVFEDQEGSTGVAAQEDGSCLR
mouse Peroxisome Proliferator-activated Receptor gamma (PPARg), Pparg (gene 19016), sequence (P37238 whole entry, looked up, the tested form may be a part): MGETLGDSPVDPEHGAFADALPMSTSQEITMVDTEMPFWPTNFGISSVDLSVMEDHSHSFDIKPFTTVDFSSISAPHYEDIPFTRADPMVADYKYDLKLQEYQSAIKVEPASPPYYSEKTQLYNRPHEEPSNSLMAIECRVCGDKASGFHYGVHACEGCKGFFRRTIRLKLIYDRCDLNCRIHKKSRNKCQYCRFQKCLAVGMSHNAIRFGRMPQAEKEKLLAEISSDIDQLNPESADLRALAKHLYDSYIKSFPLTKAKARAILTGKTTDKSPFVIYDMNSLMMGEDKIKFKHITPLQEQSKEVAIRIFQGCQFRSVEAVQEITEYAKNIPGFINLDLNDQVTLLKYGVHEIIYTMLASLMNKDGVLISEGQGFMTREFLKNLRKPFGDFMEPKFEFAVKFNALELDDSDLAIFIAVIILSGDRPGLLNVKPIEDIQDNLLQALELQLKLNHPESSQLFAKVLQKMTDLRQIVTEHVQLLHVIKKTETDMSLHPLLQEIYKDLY
zebrafish Estrogen Receptor (ER1), esr1 (gene 259252), sequence (P57717 whole entry, looked up, the tested form may be a part): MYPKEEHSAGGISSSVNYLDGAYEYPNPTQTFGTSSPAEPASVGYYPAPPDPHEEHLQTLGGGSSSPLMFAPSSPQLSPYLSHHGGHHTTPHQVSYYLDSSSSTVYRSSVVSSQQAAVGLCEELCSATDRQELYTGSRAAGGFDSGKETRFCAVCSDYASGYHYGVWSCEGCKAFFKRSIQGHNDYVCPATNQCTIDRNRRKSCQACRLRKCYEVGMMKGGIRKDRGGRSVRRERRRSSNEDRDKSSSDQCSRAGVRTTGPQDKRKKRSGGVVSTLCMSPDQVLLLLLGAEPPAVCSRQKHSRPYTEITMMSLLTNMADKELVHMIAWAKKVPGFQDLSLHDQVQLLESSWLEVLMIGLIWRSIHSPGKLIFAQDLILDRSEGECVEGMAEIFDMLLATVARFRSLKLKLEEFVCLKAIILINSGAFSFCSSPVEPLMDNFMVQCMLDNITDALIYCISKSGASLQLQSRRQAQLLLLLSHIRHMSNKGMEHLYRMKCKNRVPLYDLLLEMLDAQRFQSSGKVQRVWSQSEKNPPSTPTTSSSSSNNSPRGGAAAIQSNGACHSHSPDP
Estrogen receptor (Homo sapiens), sequence (P03372 whole entry, looked up, the tested form may be a part): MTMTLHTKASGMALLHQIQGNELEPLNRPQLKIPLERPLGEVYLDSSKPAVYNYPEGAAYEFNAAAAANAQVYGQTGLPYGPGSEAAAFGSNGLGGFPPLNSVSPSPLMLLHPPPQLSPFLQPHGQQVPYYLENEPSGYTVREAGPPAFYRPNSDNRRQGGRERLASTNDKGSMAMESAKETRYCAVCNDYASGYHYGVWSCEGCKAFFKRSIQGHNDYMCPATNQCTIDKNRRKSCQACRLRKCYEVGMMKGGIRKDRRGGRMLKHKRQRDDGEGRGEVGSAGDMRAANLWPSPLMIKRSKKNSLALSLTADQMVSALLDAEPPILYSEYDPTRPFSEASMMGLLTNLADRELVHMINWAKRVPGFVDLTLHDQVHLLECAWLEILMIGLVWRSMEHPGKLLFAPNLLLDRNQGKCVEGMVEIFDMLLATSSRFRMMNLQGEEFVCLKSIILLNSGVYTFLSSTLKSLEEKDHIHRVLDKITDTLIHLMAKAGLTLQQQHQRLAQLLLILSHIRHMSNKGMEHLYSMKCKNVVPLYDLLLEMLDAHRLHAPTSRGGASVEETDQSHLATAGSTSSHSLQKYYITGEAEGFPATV
chicken Estrogen Receptor (ERa), ESR1 (gene 396099), sequence (P06212 whole entry, looked up, the tested form may be a part): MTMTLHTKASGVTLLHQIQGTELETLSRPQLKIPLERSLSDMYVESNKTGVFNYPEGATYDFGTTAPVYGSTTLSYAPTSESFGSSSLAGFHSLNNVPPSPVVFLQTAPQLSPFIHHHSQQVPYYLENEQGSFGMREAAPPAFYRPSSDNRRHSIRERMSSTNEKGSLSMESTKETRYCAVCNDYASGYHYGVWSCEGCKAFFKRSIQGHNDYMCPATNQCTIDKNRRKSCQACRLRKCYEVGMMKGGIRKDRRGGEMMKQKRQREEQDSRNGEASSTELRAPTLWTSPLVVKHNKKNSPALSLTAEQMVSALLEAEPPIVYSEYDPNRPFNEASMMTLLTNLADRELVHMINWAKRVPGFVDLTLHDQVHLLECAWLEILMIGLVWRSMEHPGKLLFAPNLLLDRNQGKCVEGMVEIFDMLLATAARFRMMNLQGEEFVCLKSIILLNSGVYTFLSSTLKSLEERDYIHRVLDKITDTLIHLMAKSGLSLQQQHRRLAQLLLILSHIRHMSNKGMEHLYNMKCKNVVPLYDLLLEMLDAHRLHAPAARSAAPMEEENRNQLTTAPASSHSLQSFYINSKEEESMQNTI
Nuclear receptor subfamily 1 group I member 2 (Mus musculus), sequence (O54915 whole entry, looked up, the tested form may be a part): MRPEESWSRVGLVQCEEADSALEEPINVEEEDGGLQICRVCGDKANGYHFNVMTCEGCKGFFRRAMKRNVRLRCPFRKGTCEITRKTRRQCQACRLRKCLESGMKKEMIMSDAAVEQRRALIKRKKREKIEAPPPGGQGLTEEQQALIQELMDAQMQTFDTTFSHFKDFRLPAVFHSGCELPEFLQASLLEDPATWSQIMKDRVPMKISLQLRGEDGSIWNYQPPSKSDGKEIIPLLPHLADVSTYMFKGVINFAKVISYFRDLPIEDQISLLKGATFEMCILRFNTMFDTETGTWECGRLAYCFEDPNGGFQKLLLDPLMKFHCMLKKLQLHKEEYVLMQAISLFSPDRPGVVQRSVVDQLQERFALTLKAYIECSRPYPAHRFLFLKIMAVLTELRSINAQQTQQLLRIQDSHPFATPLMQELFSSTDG
zebrafish Thyroid Hormone Receptor beta (TRb), thrb (gene 30607), sequence (Q9PVE4 whole entry, looked up, the tested form may be a part): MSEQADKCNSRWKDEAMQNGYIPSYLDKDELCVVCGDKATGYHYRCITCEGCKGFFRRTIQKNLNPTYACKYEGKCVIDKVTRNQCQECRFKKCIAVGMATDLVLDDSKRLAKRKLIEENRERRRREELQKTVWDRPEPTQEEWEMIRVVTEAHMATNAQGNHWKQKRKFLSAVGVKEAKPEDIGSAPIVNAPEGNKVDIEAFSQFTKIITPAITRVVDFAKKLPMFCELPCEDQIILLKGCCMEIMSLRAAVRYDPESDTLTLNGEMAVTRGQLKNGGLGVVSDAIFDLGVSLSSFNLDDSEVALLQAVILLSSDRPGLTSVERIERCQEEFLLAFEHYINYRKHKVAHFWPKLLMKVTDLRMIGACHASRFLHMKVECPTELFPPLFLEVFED

CC(C)(C)c1cc(O)ccc1O
inactive: [1] | [2] | [5] | [7] | [8] | [12] | [14] | [15] | [16] | [17]
active: [3] 24.6 µM | [4] 43.8 µM | [6] 55.2 µM | [9] 33.1 µM | [10] 46.8 µM | [11] 70.6 µM | [13] 54.9 µM

C[C@H]1CCCC(=O)CCC/C=C/c2cc(O)cc(O)c2C(=O)O1
active: [18] 2.99 nM | [2] 9.96 nM | [3] 6.03 nM and 1.45 nM | [4] 24.6 nM and 6.41 nM | [6] 27.1 nM and 8.37 nM | [9] 3.41 nM and 1.59 nM | [10] 0.00566 µM
inactive: [18] | [2] | [5] | [10] | [11] | [13] | [14] | [15] | [16]

O=S(=O)(c1ccc(Cl)cc1)c1ccc(Cl)cc1
active: [18] 8120 nM | [2] 26.6 µM and 37.7 µM | [3] 35.3 µM and 19.3 µM | [6] 100 µM and 27.1 µM | [9] 4.86 µM and 27.8 µM | [10] 28 µM | [11] 16.3 µM and 26.8 µM | [12] 4.34 µM and 2.83 µM
inactive: [18] | [4] | [10] | [13] | [14] | [15] | [16] | [17]

Oc1ccc(-c2ccccc2)cc1
active: [18] 1.16 µM and 1.68 µM | [2] 4.42 µM and 8.23 µM | [3] 712 nM and 200 nM | [4] 2.6 µM and 1.43 µM | [6] 5.61 µM and 3.05 µM | [10] 1.75 µM and 690 nM | [11] 100 µM
inactive: [8] | [11] | [12] | [13] | [14] | [15] | [16] | [17]
